Results reported in PubChem BioAssay.
Entries with a potency or affinity are not part of this list. Active and inactive are the calls of the source. How the calls were made is not given here.

Assay: A2780 cell killing – plate reader, dry powder samples, cytotoxicity control, dose response (AID 743046);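 further: 0% = neutral control wells and -100% = cytotoxic reference compound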
Conditions: A2780 ovarian cancer cytotoxicity; series mostly up to 35 µM; activity change, negative = cytotoxicity: at the top concentration
For C[C@@H]1CCCCO[C@H](CN(C)Cc2ccc(C(F)(F)F)cc2)[C@H](C)CN([C@H](C)CO)C(=O)c2cc(NS(=O)(=O)c3ccc(F)cc3)ccc2O1, the “activity change, negative = cytotoxicity” value was 15.8% (inactive). For C[C@@H]1CN([C@H](C)CO)C(=O)c2cc(NC(=O)c3ccncc3)ccc2O[C@@H](C)CCCCO[C@H]1CN(C)Cc1ccc(C(F)(F)F)cc1, the “activity change, negative = cytotoxicity” value was 14.7% (inactive). In the case of O=C(C[C@H]1CC[C@H]2[C@@H](COC[C@@H](O)CN2S(=O)(=O)c2ccccc2Cl)O1)N1CCC(Cc2ccccc2)CC1, the “activity change, negative = cytotoxicity” value is reported as -5.44% (inactive). For C[C@@H]1CN([C@@H](C)CO)C(=O)c2ccccc2-c2ccccc2CO[C@H]1CN(C)Cc1ccccc1C(F)(F)F, the “activity change, negative = cytotoxicity” value was 16.2% (inactive). In the case of C[C@@H]1CN([C@@H](C)CO)S(=O)(=O)c2ccc(C#Cc3ccccc3F)cc2O[C@H]1CN(C)CC1CCOCC1, the “activity change, negative = cytotoxicity” value is reported as -0.286% (inactive). In the case of C[C@@H]1CN([C@@H](C)CO)C(=O)Cc2cc(NC(=O)Nc3ccc(C(F)(F)F)cc3)ccc2O[C@H]1CN(C)S(=O)(=O)c1ccc(F)cc1, the “activity change, negative = cytotoxicity” value is reported as 25.4% (inactive). In the case of C[C@@H]1CCCCO[C@H](CN(C)C(=O)Nc2ccc(F)cc2)[C@@H](C)CN([C@@H](C)CO)C(=O)c2cc(NC(=O)Nc3ccc(C(F)(F)F)cc3)ccc2O1, the “activity change, negative = cytotoxicity” value is reported as 24.6% (inactive). With C[C@@H]1CCCCO[C@@H](CN(C)Cc2ccc(C(F)(F)F)cc2)[C@H](C)CN([C@H](C)CO)C(=O)c2cc(NS(=O)(=O)c3ccc(Cl)cc3)ccc2O1 the “activity change, negative = cytotoxicity” value was -22.1% (inactive). In the case of C[C@@H]1CCCCO[C@@H](CN(C)C(=O)C2CCCCC2)[C@H](C)CN([C@H](C)CO)C(=O)c2cc(NC(=O)Nc3ccc(F)cc3)ccc2O1, the “activity change, negative = cytotoxicity” value is reported as -12.7% (inactive). For C[C@H](CO)N1C[C@H](C)[C@H](CN(C)Cc2ccc(Cl)c(Cl)c2)Oc2c(NS(=O)(=O)c3ccc(Cl)cc3)cccc2C1=O, the “activity change, negative = cytotoxicity” value was 21.6% (inactive). For C[C@@H]1CCCCO[C@@H](CN(C)Cc2ccc(Cl)c(Cl)c2)[C@H](C)CN([C@@H](C)CO)C(=O)c2cc(NC(=O)Cc3ccccc3)ccc2O1, the “activity change, negative = cytotoxicity” value was 18.7% [at 16 µM] (inactive). In the case of C[C@H](CO)N1C[C@H](C)[C@H](CN(C)Cc2ccc3c(c2)OCO3)Oc2ccc(NC(=O)Nc3cccc4ccccc34)cc2C1=O, the “activity change, negative = cytotoxicity” value is reported as 0.976% (inactive). For COc1ccccc1-c1ccc2c(c1)[C@H]1[C@H](CCN1S(=O)(=O)c1ccccc1F)[C@H](CO)N2, the “activity change, negative = cytotoxicity” value was 14.4% (inactive). With C[C@@H]1CN([C@H](C)CO)C(=O)c2cc(NC(=O)c3ccccc3)ccc2O[C@@H](C)CCCCO[C@H]1CN(C)Cc1ccc(C(F)(F)F)cc1 the “activity change, negative = cytotoxicity” value was 11.6% (inactive). With C[C@H]1CCCCO[C@@H](CN(C)C(=O)c2ccccc2)[C@@H](C)CN([C@@H](C)CO)C(=O)c2cc(NC(=O)Nc3ccc(C(F)(F)F)cc3)ccc2O1 the “activity change, negative = cytotoxicity” value was 0.001% (inactive). In the case of Cc1ccc(S(=O)(=O)N(C)C[C@H]2Oc3c(NC(=O)Nc4ccc(F)cc4)cccc3C(=O)N([C@@H](C)CO)C[C@H]2C)cc1, the “activity change, negative = cytotoxicity” value is reported as 12.3% (inactive). For O=S(=O)(c1ccc(F)cc1)N1C[C@H]2[C@@H](c3ccccc31)[C@H](CO)N2Cc1ccccc1Cl, the “activity change, negative = cytotoxicity” value was 17% (inactive). In the case of Cc1ccc(S(=O)(=O)N(C)C[C@H]2OCCCC[C@@H](C)Oc3ccc(NS(=O)(=O)c4ccc(F)cc4)cc3C(=O)N([C@@H](C)CO)C[C@H]2C)cc1, the “activity change, negative = cytotoxicity” value is reported as -7.65% [at 30 µM] (inactive). For C[C@H](CO)N1C[C@H](C)[C@@H](CN(C)CC2CCCCC2)Oc2ccc(NC(=O)Nc3ccc4c(c3)OCO4)cc2CC1=O, the “activity change, negative = cytotoxicity” value was 29% (inactive). In the case of O=C(C[C@@H]1C[C@H]2c3cc(NC(=O)C4CCOCC4)ccc3O[C@H]2[C@H](CO)O1)NCc1ccc(Oc2ccccc2)cc1, the “activity change, negative = cytotoxicity” value is reported as -10.1% (inactive). In the case of C[C@H]1CCCCO[C@@H](CN(C)Cc2ccc(C(F)(F)F)cc2)[C@@H](C)CN([C@@H](C)CO)C(=O)c2cc(NS(=O)(=O)c3cccs3)ccc2O1, the “activity change, negative = cytotoxicity” value is reported as -11% (inactive). With C[C@H](CO)N1C[C@H](C)[C@@H](CN(C)Cc2ccc(Cl)c(Cl)c2)OCCCC[C@H](C)Oc2ccc(NC(=O)Nc3ccc(C(F)(F)F)cc3)cc2C1=O the “activity change, negative = cytotoxicity” value was 6.59% (inactive). With C[C@@H]1CCCCO[C@H](CN(C)C(=O)C2CCCCC2)[C@@H](C)CN([C@@H](C)CO)C(=O)c2cc(NC(=O)Nc3ccccc3)ccc2O1 the “activity change, negative = cytotoxicity” value was 26.6% (inactive). With C[C@@H]1CN([C@H](C)CO)C(=O)Cc2cc(NC(=O)Nc3ccc(F)cc3)ccc2O[C@@H]1CN(C)Cc1ccc(Cl)c(Cl)c1 the “activity change, negative = cytotoxicity” value was 13.6% (inactive). For C[C@H]1CN([C@@H](C)CO)C(=O)CCCn2nncc2CO[C@@H]1CN(C)C(=O)Nc1ccc(-c2cccs2)cc1, the “activity change, negative = cytotoxicity” value was -14.4% (inactive). In the case of C[C@@H]1CCCCO[C@H](CN(C)CC2CCCCC2)[C@H](C)CN([C@H](C)CO)C(=O)c2cc(NS(=O)(=O)c3ccc(Cl)cc3)ccc2O1, the “activity change, negative = cytotoxicity” value is reported as 13.7% (inactive).
